Measurements published in PubChem BioAssay AID2783 (National Center for Advancing Translational Sciences (NCATS), 2010).
Results filed as inconclusive are left out. Activity calls are given as the source filed them. The call rests on the fitted dose curve; in most records, active means well fitted inhibition curve with a large enough effect in the polarisation, with a control signal flat (not every such curve was filed as active); inconclusive means small, poorly fitted or top-dose-only effect, or effect the other way, or a change in a side signal; inactive means no such curve, though single readings can be large or run the other way; the % refers to the polarisation.

Target: Menin (Homo sapiens) (UniProt O00255)
Sequence (O00255 whole entry, looked up): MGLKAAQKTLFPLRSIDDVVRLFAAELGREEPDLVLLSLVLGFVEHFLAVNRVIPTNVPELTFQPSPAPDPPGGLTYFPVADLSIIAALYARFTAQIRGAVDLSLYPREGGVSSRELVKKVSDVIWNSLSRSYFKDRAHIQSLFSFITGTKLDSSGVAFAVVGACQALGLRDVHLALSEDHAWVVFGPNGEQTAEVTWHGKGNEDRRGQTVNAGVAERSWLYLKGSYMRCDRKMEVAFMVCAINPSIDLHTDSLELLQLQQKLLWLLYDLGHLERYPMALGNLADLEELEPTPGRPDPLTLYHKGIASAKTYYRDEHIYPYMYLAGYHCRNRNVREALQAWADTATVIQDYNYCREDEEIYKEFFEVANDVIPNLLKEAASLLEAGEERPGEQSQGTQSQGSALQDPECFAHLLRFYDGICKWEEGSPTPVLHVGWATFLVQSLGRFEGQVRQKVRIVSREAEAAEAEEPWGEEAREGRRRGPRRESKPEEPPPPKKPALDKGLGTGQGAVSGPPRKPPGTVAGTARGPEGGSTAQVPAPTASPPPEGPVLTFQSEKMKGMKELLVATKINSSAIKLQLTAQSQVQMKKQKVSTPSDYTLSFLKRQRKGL
Test: Confirmation of Inhibitors Targeting the Menin-MLL Interaction in MLL Related Leukemias: Competition With Fluorescein Labeled MLL-derived Peptide
Conditions: Fluorescence polarization, fluorescein-MLL peptide displacement from menin; series mostly up to 100 µM

outcome, inactive:
Cc1ccc(/C=C2\SC(=S)N(CC(=O)Nc3ncc(Cc4ccccc4Cl)s3)C2=O)cc1, N#Cc1ccc(Cl)cc1NC(=O)CNCc1cccs1, O=C(Cn1c(=O)c2c3c(sc2n(Cc2ccccc2)c1=O)CCCC3)NCCO, CN1C[C@@H]2C[C@H]1CN2c1cc2c(cc1F)c(=O)c(C(=O)O)cn2C1CC1, CC(C)Sc1nc(N2CCOCC2)c2c3c(sc2n1)COC(C)(C)C3, CCn1cnc2c1c(=O)n(CC(=O)O)c(=O)n2Cc1ccccc1, O=c1c2ccccc2nc(N/N=C/c2c(O)ccc3ccccc23)n1O, Cc1cc2ncn(-c3ncnc4sc5c(c34)CCC(C)C5)c2cc1C (centres undefined), O=C1C(Cl)=C(NCCN2CCOCC2)C(=O)c2ncccc21, O=C(Nc1nnc(SCc2ccc(F)cc2)s1)c1ccc2c(c1)C(=O)N(c1ccccc1Cl)C2=O, COc1ccccc1C(=O)Nc1ccccc1SC(=O)c1ccccc1OC, COc1ccc2nc(NC(=O)CSc3nnc(N)s3)sc2c1, Cc1ccc(NC(=O)CN(C)C(=O)COc2cccc3cccnc23)cc1, O=C(C1CCCN(Cc2cccc(Cl)c2)C1)N1CCCCC1 (centres undefined), O=C(C1=C(O)C(=O)N(CCN2CCOCC2)C1c1cccc(Br)c1)c1cccs1 (centres undefined), COC(=O)C1[C@H]2SC(C)(C)C(C(=O)OC)N2C(=O)N1Cc1nc2ccccc2s1 (some centres undefined), C=C1CCC[C@]2(C)C[C@H]3OC(=O)C(CNCCN(CC)CC)[C@H]3CC12 (some centres undefined), O=C1C(Cl)=C(NC(=O)c2ccccc2)C(=O)C(Cl)=C1NC(=O)c1ccccc1, COc1cc(OC)c2ccc(=O)oc2c1C(CCN1CCOCC1)c1ccc(N(C)C)cc1 (centres undefined), Oc1ccc(Nc2ncnc3c2oc2ccccc23)cc1, NC(=O)C1CCN(C2=C(Cl)C(=O)c3ccccc3C2=O)CC1, COc1ccccc1CNCC(=O)Nc1ccc(C#N)cc1, COc1ccccc1N(CC1CO1)S(=O)(=O)c1ccccc1 (centres undefined), CCOC(=O)N1CCN(CC(=O)N2c3ccccc3Sc3ccccc32)CC1, Cc1[nH][nH]c(=O)c1C(c1c(C)[nH][nH]c1=O)c1cn(Cc2ccccc2Cl)c2ccccc12, Cc1cc(N2CCOCC2)nc2ccc(Cl)cc12, O=C(Cn1nc(-c2ccccc2)ccc1=O)N1CCCCC1, O=C(N/N=C/c1cn(-c2cccs2)nc1-c1ccccc1)c1ccccc1O, C=C(C)[C@@H]1CC=C(CN2CCN(Cc3ccccc3)CC2)CC1, O=C(CC(Sc1ccc(Br)cc1)C(=O)O)c1ccc(F)cc1 (centres undefined), COc1ccc(NC2=C(NCCO)C(=O)c3ccccc3C2=O)cc1, COCC(=O)Nc1cccc2ccccc12, C/C(=N\NC(=O)c1nnn(-c2nonc2N)c1C)c1ccc(-c2ccccc2)cc1, COc1ccc(-c2csc(NC(=O)c3cc(-c4cccs4)nc4ccccc34)n2)c(OC)c1
